Whole data set: some 25,000 sequences, median “ln(normalized median fluorescence intensity)” near 6.7, cut for the highest 2% near 10. For the sample, the highest values were picked, then their nearest neighbours and some sequences at random.
Tested on: PfHDP1 homeodomain (GST-tagged)
Test: gcPBM binding intensity (ln(normalized median fluorescence intensity)); higher = stronger DNA binding
Procedure, shortened: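 Plasmodium falciparum DNA-binding domains carrying a GST tag were expressed in E. coli and applied for 1 h, at about 25 μg on average, to an Agilent 4 × 180k array. The array held primer-extended double-stranded 36-bp intergenic genomic probes together with negative controls, and binding took place in 1× PBS with 1% milk, 0.2 mg/ml BSA, 0.5% salmon testes DNA and 0.03% Triton X-100. An Alexa488 anti-GST antibody detected bound protein, and the array was scanned at 488 nm. Binding intensity is taken as the highest Masliner-normalised natural-log median intensity across replicate spots of either probe orientation.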

| Sequence | gcPBM binding intensity (ln) |
| --- | --- |
| ATGGTGCAACATTATGCACACCGTTAAATAACTAAT [CACACA_site9280] | 11.7 |
| ACATACAAGAATTAAACACACACAAAATATAAATTC [CACACA_site8985] | 6.8 |
| TTTGAAAAGTTGAAATGTACACATTTACACATATTT [XGTACX_site1641] | 6.24 |
| TCTTTTATGCACATTGAGTAAACAACATATTTTTAA [TGCATGCA_negctrl_site561] | 10.9 |
| TTATTGTAAATATATGCATGTGCAAAATGAAAAAAA [TGCATGCA_site399] | 10.5 |
| AATAGATTTTTATGCGTGCACACATTTAACAAAAAA | 10.3 |
| AATGTCATGATACATACACACACATACACATACACA [CACACA_site8665] | 6.98 |
| GATGTTCATCACTACACACACAAAGAAATATAAATA [CACACA_site7294] | 6.57 |
| AAATAAATCTTATGCACACAAATAATTAATTAAACA [CACACA_site1693] | 10.7 |
| TTCAAGATTTATTATACACACATATTAATATATATA [CACACA_site573] | 6.83 |
| TATACACATATATAAAGTACATATATGTGTAAAAAA [XGTACX_site8582] | 6.8 |
| AATGTTAAACTATGATGTACGGTTAAAAATATAATT [XGTACX_site893] | 6.43 |
| GATATATAATATAATACACACATTTTATGAATGTAA [CACACA_site24] | 6.54 |
| ATTTATATGCACCATTGTACGTTTTATAAAGTTTGG [XGTACX_site3755] | 10.5 |
| ATATATATATATATGTGTACACAAAAAATATTATAT [XGTACX_site5741] | 9.26 |
| ATATCGTTATTTTTATGTACTAAAATATTTAATTAT [XGTACX_site3516] | 7.03 |
| CGAAATAAATCTTATGCACACAAATAATTAATTAAA [CACACA_site8491] | 10.5 |
| ATATTCTTCTAAAGGCGTACATCTACATTTATGAAA [XGTACX_site2145] | 6.28 |
| CTATTTAAAATTTGAACACACATTATTTATTTTAAA [CACACA_site3114] | 6.41 |
| ATACATATATATGTGTGTACATATGTGTATACATTT [XGTACX_site6544] | 6.84 |
| TAAATTTTAATAAATACACACAAATTTTAATTCTAT [CACACA_site6039] | 6.27 |
| TATGGAAGAAAATATACACACAAAAAAAAAAAATGT [CACACA_site1486] | 6.58 |
| AAATATATCATACAAAGTACTTGGAATTAATATATA [XGTACX_site8907] | 6.3 |

| Sequence | gcPBM binding intensity (ln) |
| --- | --- |
| AGGCCTTTTAGTATTTCACACACGTAAATGTGTATA [CACACA_site8284] | 6.43 |
| AAAAAAAAGAAAGAAAGTACAAATTATAAAATGAAC [XGTACX_site860] | 6.62 |
| AGACTATCATTTTTTTAACACACAAAAAAAATAAAA [CACACA_site9173] | 6.35 |
| AAAAAATATATTTGCACACTCAAAAAAAAAAAAAAA [CACACA_site859] | 10.3 |
| ATATTATATATATAGGTGCGAGTATTTTATAAATAT [GTGCAC_site9889] | 6.93 |
| ATGTATATGTTTTGTTGTACAAGTATTTTATATCTT [XGTACX_site3588] | 6.77 |
| ACCCATTGCTCACGTGCACACATAGAAAAATAATTC [CACACA_site4389] | 10.7 |
| TTCATTCAAATTAACGTGCACATTATTAGTAAAAAC | 10.7 |
| CTTTTTTTTTTATGCACACACAATTATACATTCCTT [CACACA_site3877] | 10.6 |
| TATATATATATATATGTGCACATATTTATATGTTTT | 10.3 |
| GTCAAATTTTTGTGCACACATATATAGTTATTATTA [CACACA_site2241] | 11.7 |
| TGTCCAATTTATTGTGCACACCTCAAAAGTGGGTAA [CACACA_site3826] | 11.1 |
| ATATTTAATGTTAATTGTACATATTATATATATATA [XGTACX_site6095] | 8.49 |
| TTTTTATATATATGTATAAATATTTTTTCTATTTAT [XGTACX_negctrl_site606] | 6.46 |
| CAGGTGCACTATATTACACACGCTTCTTTTTTTTTA [CACACA_site2069] | 11 |
| ATATATAATAAATACACACACATGTATTTATAAATA [CACACA_site5135] | 6.8 |
| ATATAAAGGTTTATTAGTACACATTAGAATACTTTT [XGTACX_site4492] | 6.22 |
| ATTAAATGTATGACTTGTACATAAAATAAAAAAAAA [XGTACX_site6555] | 6.56 |
| TATTATAAAATATACACATGCAAAAACAAAATTTAC [TGCATGCA_site1051] | 7.03 |
| GTTTATGTTAAACCATGTACTTAATATTTTATTCTT [XGTACX_site3761] | 6.29 |
| ATATATATATATAAATGTACATTTTTCAATAGTTTT [XGTACX_site7449] | 8.98 |
| GTTGAAAAAAAAAATGCACACGCATACATATAATAT [CACACA_site8117] | 9.09 |

Reference: the supplement of paper PMC11417369
